Laboratory results reported in PubChem BioAssay (Tox21).
Inconclusive results are not listed. The source made the active and inactive calls. Unless noted, calls come from the whole dose curve; as a rule, active = well fitted curve in the direction sought with a large enough effect in the repeat runs; inconclusive = weak or mixed curves; inactive = no such curve, though single readings can be large; an effect the other way counts as inactive or inconclusive.

Experiments:
[1] = qHTS assay to test for compound auto fluorescence at 535 nm (green) in HEK293 cells (AID 720680)
[2] = qHTS assay to test for compound auto fluorescence at 460 nm (blue) in HEK293 cell free culture (AID 720681)
In short: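 Compounds were added to cell-free DMEM with 10% FBS and fluorescence read directly. The blue channel used 405 nm excitation and 460 nm emission, with triamterene as the reference fluorophore.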

[3] = qHTS assay to test for compound auto fluorescence at 535 nm (green) in HEK293 cell free culture (AID 720682)
In short: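 Cell-free medium (DMEM, 10% FBS) receives compound or DMSO by pintool. Plate read directly at Ex 485/Em 535 nm. Signal converted to fluorescein equivalency.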

[4] = qHTS assay to test for compound auto fluorescence at 590 nm (red) in HEK293 cell free culture (AID 720683)
In short: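 Cell-free wells of DMEM with 10% FBS received compound, and intrinsic fluorescence was read at excitation/emission 540/590 nm. Values expressed as equivalence to Rose Bengal sodium.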

[5] = qHTS assay to test for compound auto fluorescence at 460 nm (blue) in HepG2 cell free culture (AID 720685)
In short: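 Compound (23 nL) or DMSO pinned into cell-free MEM with 10% FBS; blue fluorescence read at 405/460 nm excitation/emission, expressed as auto-fluorescence equivalency to triamterene.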

[6] = qHTS assay to test for compound auto fluorescence at 535 nm (green) in HepG2 cell free culture (AID 720686)
[7] = qHTS assay to test for compound auto fluorescence at 460 nm (blue) in HepG2 cells (AID 720687)
In short: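 HepG2 cells in MEM with 10% FBS, attached overnight at 37 C, were exposed to compound or DMSO for 1 hr at 37 C, 5% CO2. Blue fluorescence was read at 405/460 nm, with triamterene as reference fluorophore.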

[8] = target: Glucocorticoid receptor (Homo sapiens) (UniProt P04150); assay: qHTS assay to identify small molecule agonists of the glucocorticoid receptor (GR) signaling pathway (AID 720691; active = well fitted activation curve with a large enough effect in the signal ratio in the repeat runs, not every such curve was filed as active; the % refers to the signal ratio)
Glucocorticoid receptor (Homo sapiens), sequence (P04150 whole entry, looked up): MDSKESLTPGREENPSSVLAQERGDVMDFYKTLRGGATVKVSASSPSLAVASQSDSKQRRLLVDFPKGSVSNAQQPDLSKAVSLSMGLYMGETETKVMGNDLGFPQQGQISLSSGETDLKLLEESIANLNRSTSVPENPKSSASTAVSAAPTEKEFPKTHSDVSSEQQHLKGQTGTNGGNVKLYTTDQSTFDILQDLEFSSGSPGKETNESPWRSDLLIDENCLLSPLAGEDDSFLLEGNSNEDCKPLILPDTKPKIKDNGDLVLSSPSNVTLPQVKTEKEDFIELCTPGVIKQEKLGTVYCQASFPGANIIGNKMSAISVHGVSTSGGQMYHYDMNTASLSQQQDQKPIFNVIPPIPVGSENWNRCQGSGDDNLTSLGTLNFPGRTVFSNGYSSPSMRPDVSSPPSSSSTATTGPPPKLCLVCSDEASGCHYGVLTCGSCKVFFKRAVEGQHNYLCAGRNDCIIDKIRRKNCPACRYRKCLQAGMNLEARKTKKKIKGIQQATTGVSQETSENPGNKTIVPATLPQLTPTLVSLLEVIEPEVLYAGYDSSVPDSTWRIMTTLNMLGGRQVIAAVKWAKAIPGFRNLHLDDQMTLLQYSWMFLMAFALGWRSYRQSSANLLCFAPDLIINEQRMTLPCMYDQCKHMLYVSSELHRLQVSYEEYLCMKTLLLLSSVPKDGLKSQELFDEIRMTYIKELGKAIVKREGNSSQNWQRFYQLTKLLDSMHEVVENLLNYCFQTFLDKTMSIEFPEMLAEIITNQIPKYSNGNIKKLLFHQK
In short: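 Fluorescence intensity from LiveBLAzer B/G FRET substrate (2 h, room temperature) reports beta-lactamase expression driven by the glucocorticoid response element in GR-bla HeLa cells after 18 h compound exposure at 37 C.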

[9] = target: Glucocorticoid receptor (Homo sapiens) (UniProt P04150); assay: qHTS assay to identify small molecule antagonists of the glucocorticoid receptor (GR) signaling pathway (AID 720692; active = well fitted inhibition curve with a large enough effect in the signal ratio in the repeat runs, not every such curve was filed as active; the % refers to the signal ratio)
In short: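 HeLa GR-bla cells; cmpd + dex 5 nM final, 18 h 37 C; LiveBLAzer B/G FRET substrate 2 h RT; fluorescence intensity read. Antagonist mode, qHTS.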

[10] = qHTS assay to identify small molecule antagonists of the glucocorticoid receptor (GR) signaling pathway - cell viability counter screen (AID 720693); note: nearly all actives have a fitted effect of over 55% in size
[11] = qHTS assay to identify small molecule antagonists of the androgen receptor (AR) signaling pathway - cell viability counter screen (AID 743033; note: nearly all actives have a fitted effect of over 45% in size)
[12] = qHTS assay to identify small molecule antagonists of the androgen receptor (AR) signaling pathway using the MDA cell line - cell viability counter screen (AID 743041; note: nearly all actives have a fitted effect of over 45% in size)
In short: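 Same-well cytotoxicity was assessed by CellTiter-Fluor in MDA-kb2 AR-luc cells after 16 h of compound treatment under R1881 agonism.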

[13] = qHTS assay to test for compound auto fluorescence at 590 nm (red) in HepG2 cell free culture (AID 720684)
In short: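 Compounds are added to culture medium (MEM, 10% FBS) lacking cells, then fluorescence is read at excitation 540 nm, emission 590 nm, with Rose Bengal sodium as the equivalency standard.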

[14] = qHTS assay for identifying genotoxic compounds that show differential cytotoxicity against isogenic chicken DT40 cell lines with known DNA damage response pathways - wild type cell line (AID 743012); note: nearly all actives have a fitted effect of over 60% in size; note: potency is the fitted concentration of half-maximal effect
In short: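 Wild type DT40, 300 cells/well, ~0.5 h settle at 37 C/5% CO2; compounds in DMSO added by pintool; 40 h at 37 C/5% CO2; CellTiter-Glo, 30 min RT; luminescence.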

[15] = qHTS assay for identifying genotoxic compounds that show differential cytotoxicity against isogenic chicken DT40 cell lines with known DNA damage response pathways - Rev3 mutant cell line (AID 743014); note: nearly all actives have a fitted effect of over 55% in size; note: potency is the fitted concentration of half-maximal effect
[16] = qHTS assay for identifying genotoxic compounds that show differential cytotoxicity against isogenic chicken DT40 cell lines with known DNA damage response pathways - Rad54/Ku70 mutant cell line (AID 743015); note: nearly all actives have a fitted effect of over 60% in size; note: potency is the fitted concentration of half-maximal effect
[17] = target: Androgen receptor (Homo sapiens) (UniProt P10275); assay: qHTS assay to identify small molecule antagonists of the androgen receptor (AR) signaling pathway (AID 743035; active = well fitted inhibition curve with a large enough effect in the signal ratio in the repeat runs, not every such curve was filed as active; the % refers to the signal ratio)
Androgen receptor (Homo sapiens), sequence (P10275 whole entry, looked up): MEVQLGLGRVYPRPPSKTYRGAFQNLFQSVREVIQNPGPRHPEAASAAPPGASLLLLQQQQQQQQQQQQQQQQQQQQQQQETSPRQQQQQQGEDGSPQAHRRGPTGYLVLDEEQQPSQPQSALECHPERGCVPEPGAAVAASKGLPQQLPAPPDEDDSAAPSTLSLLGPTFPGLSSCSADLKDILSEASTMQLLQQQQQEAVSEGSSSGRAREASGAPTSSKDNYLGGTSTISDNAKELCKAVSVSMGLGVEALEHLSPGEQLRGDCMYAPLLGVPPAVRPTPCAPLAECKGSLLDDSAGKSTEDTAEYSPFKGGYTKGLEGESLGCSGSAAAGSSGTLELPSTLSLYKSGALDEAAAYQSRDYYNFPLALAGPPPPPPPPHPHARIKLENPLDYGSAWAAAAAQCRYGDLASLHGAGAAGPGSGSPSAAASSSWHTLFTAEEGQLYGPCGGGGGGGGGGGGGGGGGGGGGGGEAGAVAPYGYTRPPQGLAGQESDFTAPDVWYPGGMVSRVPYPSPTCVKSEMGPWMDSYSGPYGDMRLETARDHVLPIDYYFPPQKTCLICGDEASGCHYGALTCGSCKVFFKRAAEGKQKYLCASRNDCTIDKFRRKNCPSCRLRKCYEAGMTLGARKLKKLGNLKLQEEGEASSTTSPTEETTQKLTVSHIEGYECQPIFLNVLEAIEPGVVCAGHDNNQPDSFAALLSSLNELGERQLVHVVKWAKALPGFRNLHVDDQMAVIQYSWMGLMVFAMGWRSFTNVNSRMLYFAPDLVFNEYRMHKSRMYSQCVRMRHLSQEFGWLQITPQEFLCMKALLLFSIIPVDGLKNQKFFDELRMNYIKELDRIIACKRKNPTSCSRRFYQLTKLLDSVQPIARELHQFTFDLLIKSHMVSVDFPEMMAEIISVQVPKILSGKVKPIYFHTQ
In short: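 Fluorescence from a beta-lactamase FRET substrate (LiveBLAzer B/G, 2 h, room temperature) measured inhibition of R1881-stimulated signaling in GeneBLAzer AR-UAS-bla HEK293 cells exposed to compound for 16 h at 37C.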

[18] = target: Androgen receptor (Homo sapiens) (UniProt P10275); assay: qHTS assay to identify small molecule agonists of the androgen receptor (AR) signaling pathway (AID 743036; active = well fitted activation curve with a large enough effect in the signal ratio in the repeat runs, with a control signal flat, not every such curve was filed as active; the % refers to the signal ratio)
In short: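 AR-bla HEK293 cells, 2,000/well; 4 h preincubation 37C/5% CO2; compound (DMSO) 16 h at 37C; LiveBLAzer B/G FRET substrate 2 h RT; fluorescence intensity read-out.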

[19] = target: Androgen receptor (Homo sapiens) (UniProt P10275); assay: qHTS assay to identify small molecule agonists of the androgen receptor (AR) signaling pathway using the MDA cell line (AID 743040; note: nearly all actives have a fitted effect of over 20% in size)
In short: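 Human breast carcinoma MDA-kb2 reporter cells (MMTV-luc, AR/GR elements) were treated for 16 h at 37C in 0% CO2 following a 5 h settling period. Signal was quantified by ONE-Glo luminescence.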

[20] = target: Androgen receptor (Homo sapiens) (UniProt P10275); assay: qHTS assay to identify small molecule antagonists of the androgen receptor (AR) signaling pathway using the MDA cell line (AID 743042; note: nearly all actives have a fitted effect of over 55% in size)
In short: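 MDA-kb2 breast carcinoma cells carrying MMTV-luciferase (AR/GR responsive) were co-treated with compounds and the agonist R1881 for 16 h at 37C. Inhibition read as ONE-Glo luminescence; CellTiter-Fluor fluorescence measured in parallel for cytotoxicity.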
% is set by controls: 0 for no effect and ±100 for the full control effect.

CS(C)=O
inactive: outcome [1] | Potency [2] | outcome [3] | outcome [4] | outcome [5] | outcome [6] | outcome [7] | Potency [8] | Potency [9] | Potency [10] | Potency [11] | Potency [12]

c1ccc(CCNc2nc(-c3ccccc3)cs2)cc1
inactive: outcome [1] | Potency [2] | outcome [3] | outcome [4] | outcome [13] | outcome [5] | outcome [7] | Potency [10] | Potency [12]
active: Potency [14] 29.8 µM | Potency [15] 29.8 µM | Potency [16] 33.5 µM

Cc1cccc(C)c1NC(=O)CN1CCCC1
inactive: outcome [1] | Potency [2] | outcome [3] | outcome [4] | outcome [5] | outcome [6] | outcome [7] | Potency [9] | Potency [10] | Potency [14] | Potency [15] | Potency [16] | Potency [11] | Potency [12]

O=C(O)c1ccc(O)c(O)c1
inactive: outcome [1] | Potency [2] | outcome [3] | outcome [4] | outcome [5] | outcome [6] | outcome [7] | Potency [10] | Potency [14] | Potency [15] | Potency [16] | Potency [11] | Potency [17] | outcome [18] | outcome [19] | Potency [12] | Potency [20]

Cc1c(Cl)cccc1Nc1ccccc1C(=O)O
inactive: outcome [1] | Potency [2] | outcome [3] | outcome [4] | outcome [13] | outcome [5] | outcome [7] | Potency [10] | Potency [15] | Potency [12]

Cc1ccc(S(=O)(=O)NC(=O)NC2CCCC2)cc1
inactive: outcome [1] | Potency [2] | outcome [3] | outcome [4] | outcome [5] | outcome [6] | outcome [7] | Potency [8] | Potency [9] | Potency [10] | Potency [14] | Potency [15] | Potency [16] | Potency [12]

O=C(O)c1ccccc1-n1cc(C(=O)O)c(=O)c2cc(Nc3c(F)cc(F)cc3Cl)c(Cl)cc21
inactive: outcome [1] | Potency [2] | outcome [3] | outcome [4] | outcome [13] | outcome [5] | outcome [7] | Potency [10] | Potency [15] | Potency [16] | Potency [11]

CCc1cnc(C(=O)O)c(C(=O)O)c1
inactive: outcome [1] | Potency [2] | outcome [3] | outcome [4] | outcome [5] | outcome [6] | outcome [7] | Potency [10] | Potency [16] | Potency [11] | Potency [12]

CC(COc1ccccc1)NC(C)C(O)c1ccc(O)cc1 (stereo not given)
inactive: fluorescence, % of fluorescein [1] 0.0104% [at 18.6 µM] | fluorescence, % of fluorescent control [2] 0.128% [at 18.6 µM] | activity change [3] -0.0013% [at 18.6 µM] | fluorescence, % of fluorescent control [4] 0.208% [at 18.6 µM] | fluorescence, % of fluorescent control [5] -0.0841% [at 18.6 µM] | fluorescence, % of fluorescein control [6] 0.0107% [at 18.6 µM] | fluorescence, % of fluorescent control [7] 0.0066% [at 18.6 µM] | Potency [8] | Potency [9] | Potency [10] | Potency [14] | Potency [15] | Potency [16] | Potency [11]
